The supplement of paper PMC6555819

Legend:
Test in all cases: PBM binding z-score (relative to random genomic background probes); higher = stronger binding; sequences stand for … in GC…GCGATTGACAGCGTAGAATGAAGG
[1] = system: RARb homodimer (NR concentration 270 nM)
Summary of the method: (§1)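 Antibodies against each partner of ligand-free nuclear receptor dimers (one per run) detected binding on custom Agilent 4×180K protein-binding microarrays after 1 h incubation. The double-stranded probes had 34-nt variable regions carrying direct-repeat seeds, single-nucleotide variants, half-site ablations and random human genomic background sequences. Binding z-scores, from regression-normalized fluorescence, use the random background probes as reference.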

[2] = system: RARg:RXRa (NR concentration 270 nM, RXRa partner concentration 90 nM)
Summary of the method: as §1

[3] = system: RARg homodimer (NR concentration 270 nM)
Summary of the method: as §1

[4] = system: RXRa DBDmut IVT, anti-RXR (DBD mutation: RXRa K156A/R161A, NR concentration 90 nM)
Summary of the method: as §1

[5] = system: RXRa homodimer (NR concentration 180 nM)
Summary of the method: as §1

[6] = system: THRa:RXRa (NR concentration 90 nM, RXRa partner concentration 90 nM)
Summary of the method: as §1

[7] = system: THRa homodimer (NR concentration 90 nM)
Summary of the method: as §1

[8] = system: VDR homodimer (NR concentration 270 nM)
Summary of the method: as §1

Row | Sequence | PBM binding z-score [1] | PBM binding z-score [2] | PBM binding z-score [3] | PBM binding z-score [4] | PBM binding z-score [5] | PBM binding z-score [6] | PBM binding z-score [7] | PBM binding z-score [8]
1 | ATCTCTATGTAAGACTCAGTTCAGTGAAGAACGC | 0.277 | -0.035 | 0.0537 | 0.294 | -0.183 | 0.172 | 0.339 | 1.16
2 | CGTCAAAGTTCACGGTAACGTAACAGAAAGCAGC | 4.26 | 6.31 | 7.19 | 4.62 | 6.17 | 2.38 | -0.36 | 4.02
3 | CTACCAAGGTGAACGAGGTCGTTGATTACTATTC | 2.24 | 2.13 | 1.32 | 1.85 | 2.26 | 3.36 | 2.17 | 3.61
4 | CCTAGCAGGCCAGGGTCACACAAGCATTTCGCTT | 2.98 | 3.72 | 2.62 | 0.238 | 4.27 | 3.45 | 1.54 | 1.18
5 | ATCTCTAGGTAACCAAGTTCAGTGACTGCCGAAC | 1.39 | 0.744 | 0.871 | 1.24 | 0.577 | 1.46 | 1.03 | 2.9
6 | CGTCCAAGGTCAGAGAGGTCAGTGAATGCCGAGT | 5.19 | 6.25 | 6.97 | 3.52 | 5.73 | 4.19 | 2.86 | 5.68
7 | CCGAGTAGGTTATGGGGCTTTCAGGCAACGGTGA | 0.416 | 0.0177 | 0.1 | -0.273 | 0.293 | 0.519 | 0.657 | 0.00532
8 | AGTAGCAGGCCAAGTTTGGGTCACTCAAACAAAG | 2.22 | 2.3 | 1.7 | -0.435 | 0.67 | 2.62 | 1.08 | 0.19
9 | ATCTCTAGGTAACCATGTTCAGTGAATGCCGAAC | 0.332 | 0.315 | 0.421 | 0.392 | 0.272 | 0.812 | 0.66 | 0.0942
10 | TCATATAGGCAAAGGTGAAAGTCGAACGATATGA | 1.42 | 1.59 | 1.08 | 0.694 | 2.3 | 1.22 | -0.37 | -0.123
11 | ATCTCTAGGTAAAGTTAAGTGAAAGATCGATAGA | -0.142 | 0.48 | 0.546 | 0.204 | 0.171 | 0.478 | -0.14 | 0.368
12 | ATCACTAGGTAAAAGTTCAGTGAATCCCGAGGAT | 2.5 | 2.11 | 1.85 | 0.717 | 1.85 | 1.32 | 0.468 | 1.8
13 | TCTAGTTGGTCACGGAGGTCTCACACGACGGGTA | 1.65 | 1.31 | 1.72 | 0.721 | 1.01 | 0.636 | 0.268 | 0.33
14 | TCATAAAGGTAAAGGTGAAAGTCGAACGATATGA | 1.86 | 2.14 | 2.08 | 1.06 | 2.73 | 1.73 | -0.454 | 0.0173
15 | TCTTGTAGATCAACAGGAGGTTAAGAAGGATCGA | 0.431 | 0.952 | 0.15 | 0.27 | 1.09 | 0.94 | -0.619 | -0.0476
16 | TCGAGTAGGTTACCTATGGGGCATTCAGCTTTCT | 0.279 | 1.39 | 0.398 | 0.211 | 0.571 | 0.16 | -0.89 | -0.367
17 | CCTTACGGGTCACGAGGATATAGCACGACGAGCG | 3.37 | 5.53 | 5.26 | 0.944 | 6.1 | 3.16 | 0.656 | 0.89
